# Measured values from the supplement of paper PMC8728848.
# Many of the other results were omitted from the sample, so the strongest signals are more common in it than they were.
# How the values were obtained:
# Assay in all cases: glycan array binding signal (z-score within array); higher = stronger binding
# Conditions in all cases: glycan notation: IUPAC condensed, linker removed
# Man(a1-3)[Man(a1-6)]Man = target: Man(a1-3)[Man(a1-6)]Man
# Method in brief: (§1)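 From the Consortium for Functional Glycomics database, 3228 arrays were curated, keeping only those whose protein sequence was available. Binding is given as a within-array Z-score averaged across arrays sharing a protein sequence and across linkers. Negative Z-scores can be read as non-binding.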
# [1] = target: Neu5Ac(a2-3)Gal(b1-3)GlcNAc(b1-2)Man
# Method in brief: as §1
# [2] = target: Neu5Ac(a2-3)Gal(b1-3)GlcNAc(b1-6)GalNAc
# Method in brief: as §1
# [3] = target: Neu5Ac(a2-3)Gal(b1-4)GlcNAc(b1-3)Gal(b1-4)GlcNAc(b1-3)Gal(b1-4)GlcNAc(b1-2)Man(a1-3)[Neu5Ac(a2-3)Gal(b1-4)GlcNAc(b1-3)Gal(b1-4)GlcNAc(b1-3)Gal(b1-4)GlcNAc(b1-2)Man(a1-6)]GalNAc
# Method in brief: as §1
# [4] = target: Neu5Ac(a2-3)Gal(b1-4)GlcNAc(b1-3)Gal(b1-4)GlcNAc(b1-3)GalNAc
# Method in brief: as §1
# [5] = target: Neu5Ac(a2-3)Gal(b1-4)GlcNAc(b1-3)GalNAc
# Method in brief: as §1
# [6] = target: Neu5Ac(a2-3)Gal(b1-4)GlcNAc(b1-6)GalNAc
# Method in brief: as §1
# [7] = target: Neu5Ac(a2-6)Gal(b1-4)GlcNAc(b1-2)[Neu5Ac(a2-6)Gal(b1-4)GlcNAc(b1-4)]Man(a1-3)[GlcNAc(b1-4)][Neu5Ac(a2-6)Gal(b1-4)GlcNAc(b1-2)[Neu5Ac(a2-6)Gal(b1-4)GlcNAc(b1-6)]Man(a1-6)]Man(b1-4)GlcNAc(b1-4)GlcNAc
# Method in brief: as §1
# [8] = target: Neu5Ac(a2-6)Gal(b1-4)GlcNAc(b1-3)GalNAc
# Method in brief: as §1
# [9] = target: Neu5Ac(a2-6)Gal(b1-4)GlcNAc(b1-6)[Gal(b1-3)GlcNAc(b1-3)]Gal(b1-4)Glc
# Method in brief: as §1
# Neu5Ac(a2-6)GalNAc = target: Neu5Ac(a2-6)GalNAc
# Method in brief: as §1
# [10] = target: Neu5Ac(a2-6)GalNAc(b1-4)GlcNAc6S
# Method in brief: as §1
# [11] = target: Neu5Ac(a2-8)Neu5Ac(a2-3)[Gal(b1-3)GalNAc(b1-4)]Gal(b1-4)Glc
# Method in brief: as §1
# [12] = target: Neu5Gc(a2-3)Gal(b1-4)GlcNAc
# Method in brief: as §1
# [13] = target: Neu5Gc(b2-6)Gal(b1-4)GlcNAc
# Method in brief: as §1
binder,measurement,setting,value
Cohesin-mDC-ASGPR (Macaca mulatta) (protein) LDITSHHHHHHDDLDAVRIKVDTVNAKPGDTVRIPVRFSGIPSKGIANCDFVYSYDPNVLEIIEIEPGDIIVDPNPDKSFDTAVYPDRKIIVFLFAEDSGTGAYAITKDGVFATIVAKVKEGAPNGLSVIKFVEVGGFANNDLVEQKTQFFDGGVNVGDTTEPATPTTPVTTPTTTDDLDAASSQNSKFQRDLVTLRTDFSNFTSNTVAEIQALTSQGSSVEEMIASLKAEVEVIKQEQQAVHSEMLLRVQRLMQDLNKLTCQVATLKNNASTERTCCPVNWVEHQDSCYWFSRSGMPWAEAEKHCQLENAHLVVINSREEQNFVQEHLSFAYTWMGLSDREGAWKWVDGTDYETGFQNWKPGQPDDWQGHGLGGGEDCAHFHPDGRWNDDVCQRPYYWVCEAGLTQASQESH,glycan array binding signal (z-score),Man(a1-3)[Man(a1-6)]Man,-0.397
same,glycan array binding signal (z-score),[1],-0.342
same,glycan array binding signal (z-score),[2],3.56
same,glycan array binding signal (z-score),[3],-0.248
same,glycan array binding signal (z-score),[4],-0.413
same,glycan array binding signal (z-score),[5],-0.418
same,glycan array binding signal (z-score),[6],3.67
same,glycan array binding signal (z-score),[7],-0.401
same,glycan array binding signal (z-score),[8],2.03
same,glycan array binding signal (z-score),[9],-0.418
same,glycan array binding signal (z-score),Neu5Ac(a2-6)GalNAc,3.61
same,glycan array binding signal (z-score),[10],2.56
same,glycan array binding signal (z-score),[11],3.49
same,glycan array binding signal (z-score),[12],-0.399
same,glycan array binding signal (z-score),[13],-0.424
